Experimental findings from PubChem BioAssay (EPA / NIEHS) are described below.

Results filed as inconclusive are left out. Calls of active or inactive are those of the source. The calls were made as follows, unless noted: active = hit-call score of the fitted dose curve at least 0.9, where 1 is the maximum; inconclusive = response in the unintended direction; inactive = score below 0.9.

Experiment [1] is described as follows: Tanguay_ZF_120hpf_MORT_legacy: (Legacy) Oregon State University Tanguay Lab 120 Hour Post-fertilization zebrafish Assay for Mortality (AID 2283633).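 As to AC50: fitted as increase in binary mortality versus DMSO negative control.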 In a few lines: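 Dechorionated Tropical 5D wild-type zebrafish embryos, one per well from 6 hpf, were statically exposed at 28C in the dark until 120 hpf (0.64% DMSO final). Mortality was scored as present/absent by brightfield microscopy, fitted positively versus DMSO.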

Experiment [2] can be described thus: Tanguay_ZF_120hpf_YSE_legacy: (Legacy) Oregon State University Tanguay Lab 120 Hour Post-fertilization zebrafish Assay for Yolk Sac Edema (AID 2283634).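 As to AC50: actives raise the incidence of yolk sac edema above the DMSO baseline.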 In short, it runs like this:
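Tropical 5D wild-type embryos, dechorionated with pronase at 4 hpf, were exposed singly from 6 hpf to 120 hpf under static, sealed, dark conditions at 28C with 0.64% DMSO final. Yolk sac edema was scored present/absent by brightfield microscopy.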

Experiment [3] in a line: Tanguay_ZF_120hpf_AXIS_legacy: (Legacy) Oregon State University Tanguay Lab 120 Hour Post-fertilization zebrafish Assay for Body Axis Malformation (AID 2283635).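 As to AC50: potency for an increased fraction of larvae scored with body axis malformation.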 In a few lines: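 Tropical 5D wild-type zebrafish embryos, dechorionated with pronase at 4 hpf, were placed singly in wells at 6 hpf and exposed statically to test chemical (0.64% DMSO final) at 28C until 120 hpf, then scored by brightfield for body axis defects.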

The nature of experiment [4]: Tanguay_ZF_120hpf_EYE_legacy: (Legacy) Oregon State University Tanguay Lab 120 Hour Post-fertilization zebrafish Assay for Eye Malformation (AID 2283636).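 Also: binary presence or absence of eye malformation scored by brightfield in 120 hpf larvae.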 In a few lines: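 Static waterborne exposure of dechorionated zebrafish embryos (strain Tropical 5D), 6 to 120 hpf, sealed plates at 28C, 0.64% DMSO vehicle. Eye malformation is scored as a binary endpoint, with gain of signal analysed relative to DMSO.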

The nature of experiment [5]: Tanguay_ZF_120hpf_SNOU_legacy: (Legacy) Oregon State University Tanguay Lab 120 Hour Post-fertilization zebrafish Assay for Snout Malformation (AID 2283637). In short, it runs like this: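 Dechorionated zebrafish, individually housed from 6 hpf in covered, sealed wells at 28C with 0.64% DMSO vehicle, were examined at 120 hpf for snout malformation. Responses were binary and analysed positive-direction relative to DMSO.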

A short description of experiment [6]: Tanguay_ZF_120hpf_JAW_legacy: (Legacy) Oregon State University Tanguay Lab 120 Hour Post-fertilization zebrafish Assay for Jaw Malformation (AID 2283638).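 As to AC50: active means more embryos with jaw malformation than DMSO controls.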 In a few lines: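 Tropical 5D wild-type embryos, dechorionated with pronase at 4 hpf, were placed singly per well at 6 hpf and statically exposed at 28C until 120 hpf (0.64% DMSO final). Jaw malformation scored as present/absent by brightfield microscopy at 120 hpf, analyzed relative to DMSO.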

The nature of experiment [7]: Tanguay_ZF_120hpf_OTIC_legacy: (Legacy) Oregon State University Tanguay Lab 120 Hour Post-fertilization zebrafish Assay for Otic Vesicle Malformation (AID 2283639). In a few lines:
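Statically exposed wild-type 5D zebrafish embryos, kept sealed and dark at 28C through 120 hours post fertilization, were examined by brightfield microscopy for otic vesicle defects. Responses were recorded as present or absent and analysed relative to DMSO.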

Experiment [8] can be described thus: Tanguay_ZF_120hpf_PE_legacy: (Legacy) Oregon State University Tanguay Lab 120 Hour Post-fertilization zebrafish Assay for Pericardial Edema (AID 2283640).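 As to AC50: potency for increased incidence of pericardial edema versus DMSO baseline.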 In a few lines:
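Tropical 5D wild-type zebrafish embryos were exposed statically to 120 hpf at 28C, sealed and foil-covered, in 0.64% DMSO final. Pericardial edema was scored present/absent by brightfield microscopy; dead embryos were not scored.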

Experiment [9] is described as follows: Tanguay_ZF_120hpf_BRAI_legacy: (Legacy) Oregon State University Tanguay Lab 120 Hour Post-fertilization zebrafish Assay for Brain Malformation (AID 2283641). In short, it runs like this: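 Tropical 5D wild-type zebrafish embryos were exposed statically in sealed, foil-covered plates at 28C until 120 hpf, with 0.64% (vol/vol) final DMSO. Brain malformation was scored present/absent by brightfield microscopy, relative to DMSO baseline.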

A short description of experiment [10]: Tanguay_ZF_120hpf_SOMI_legacy: (Legacy) Oregon State University Tanguay Lab 120 Hour Post-fertilization zebrafish Assay for Somite Malformation (AID 2283647). In a few lines: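 Tropical 5D wild-type zebrafish embryos, dechorionated with pronase at 4 hpf, were placed singly at 6 hpf and statically exposed until 120 hpf at 28C in 0.64% DMSO. Somite malformation was scored present/absent by brightfield microscopy versus DMSO.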

The nature of experiment [11]: Tanguay_ZF_120hpf_PFIN_legacy: (Legacy) Oregon State University Tanguay Lab 120 Hour Post-fertilization zebrafish Assay for Pectoral Fin Malformation (AID 2283648).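 Also: each larva judged yes or no for fin defect by brightfield with dead larvae skipped.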 In a few lines:
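Scoring of pectoral fin malformation was binary, made at 120 hpf on larvae exposed statically from 6 hpf after enzymatic chorion removal. Activity was fitted upward relative to DMSO controls at 0.64% (vol/vol).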

The nature of experiment [12]: Tanguay_ZF_120hpf_CIRC_legacy: (Legacy) Oregon State University Tanguay Lab 120 Hour Post-fertilization zebrafish Assay for Circulatory Malformation (AID 2283651). In a few lines:
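Embryos are dechorionated at 4 hpf, plated one per well at 6 hpf, then held under static exposure at 28C until 120 hpf. Malformations are recorded as binary calls; mortality excludes other endpoints.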

Experiment [13] can be described thus: Tanguay_ZF_120hpf_SWIM_legacy: (Legacy) Oregon State University Tanguay Lab 120 Hour Post-fertilization zebrafish Assay for Swim Bladder Malformation (AID 2283654).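 Also: swim bladder malformation in each larva scored yes or no under brightfield.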 In short, it runs like this: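 Static waterborne exposure of single dechorionated Tropical 5D zebrafish embryos, 6–120 hpf, 28C, 0.64% DMSO final. Read-out: swim bladder malformation, present/absent, relative to DMSO negative control; trimethyltin chloride 5uM served as positive control.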

Experiment [14] in a line: Tanguay_ZF_120hpf_TRUN_legacy: (Legacy) Oregon State University Tanguay Lab 120 Hour Post-fertilization zebrafish Assay for Truncated Body (AID 2283655). In a few lines: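 Tropical 5D wild-type embryos, dechorionated with pronase at 4 hpf, were placed singly in wells at 6 hpf and statically exposed at 28C until 120 hpf, final DMSO 0.64%. Truncated body was scored present/absent by brightfield microscopy.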

Experiment [15] can be described thus: Tanguay_ZF_120hpf_CFIN_legacy: (Legacy) Oregon State University Tanguay Lab 120 Hour Post-fertilization zebrafish Assay for Caudal Fin Malformation (AID 2283649). In short, it runs like this:
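Tropical 5D wild-type embryos, dechorionated with pronase at 4 hpf, were placed singly in wells at 6 hpf and statically exposed to compound at 28C until 120 hpf (0.64% DMSO). Caudal fin malformation was scored present/absent by brightfield microscopy.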

Experiment [16] can be described thus: Tanguay_ZF_120hpf_PIG_legacy: (Legacy) Oregon State University Tanguay Lab 120 Hour Post-fertilization zebrafish Assay for Pigmentation Malformation (AID 2283650). In short, it runs like this: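 Endpoint is incidence of abnormal pigmentation at 120 hpf in dechorionated 5D zebrafish exposed singly from 6 hpf at 28C, DMSO vehicle at 0.64%. Embryos dying by 24 or 120 hpf are excluded from scoring.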

Experiment [17] is described as follows: Tanguay_ZF_120hpf_NC_legacy: (Legacy) Oregon State University Tanguay Lab 120 Hour Post-fertilization zebrafish Assay for Notochord and Tail Malformation (AID 2283656). In short, it runs like this: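 Binary scoring of notochord distortion by brightfield microscopy; embryos dying were not scored. Wild-type Tropical 5D embryos, chorion removed, exposed singly and statically from 6 to 120 hpf, 28C, sealed, 0.64% DMSO.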

Read-out in experiment [18]: solute carrier (SLC22A6), SLC22A6 (gene 9356)
Nature of the experiment: LTEA_HepaRG_SLC22A6: Life Technologies and Expression Analysis (LTEA) Assay for solute carrier (SLC22A6) using HepaRG (AID 2283653; active = hit-call score of the fitted dose curve at least 0.9, where 1 is the maximum; inactive = score below 0.9). The conditions noted are these: mRNA level, 48 h; actives raise or lower the signal. In a few lines: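 Differentiated human HepaRG cells were exposed for 48 h in serum-free induction medium to eight concentrations (top 100 uM, half-log steps, 0.5% DMSO), in duplicate. SLC22A6 mRNA was quantified by qRT-PCR, normalised to ACTB, GAPDH and POLR2A, and fitted bidirectionally against DMSO.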

Read-out in experiment [19]: solute carrier (SLC10A1), SLC10A1 (gene 6554)
Nature of the experiment: LTEA_HepaRG_SLC10A1: Life Technologies and Expression Analysis (LTEA) Assay for solute carrier (SLC10A1) using HepaRG (AID 2283657; active = hit-call score of the fitted dose curve at least 0.9, where 1 is the maximum; inactive = score below 0.9). To be noted: mRNA level, 48 h; actives raise or lower the signal. In short, it runs like this: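 Cryopreserved HepaRG cells are thawed, plated and cultured 48 h; medium is then switched to serum-free induction medium and chemicals added (8 points, max 100 uM, 0.5% DMSO). After 48 h, RNA is isolated and SLC10A1 quantified by qRT-PCR.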

The AC50 is the midpoint of the concentration-response curve, whichever way the signal moves. Turning to `Nc1ccc(N=Nc2ccccc2)cc1`, the result in experiment [1], in experiment [2], in experiment [3], in [4], in experiment [5] and in [6] was inactive. The compound was classed as inactive in experiment [7], in experiment [9], in experiment [10], in experiment [11], in [12] and in experiment [13]. The result in experiment [14] was inactive. The AC50 in experiment [8] was 25.6 µM (active).
With `Cn1cc(-c2ccccc2)c(=O)c(-c2cccc(C(F)(F)F)c2)c1`, the call in [1], in [2], in [3], in experiment [4], in [5] and in [6] was inactive. Also, the outcome in experiment [7], in experiment [8], in experiment [9], in [10], in experiment [11] and in [15] was inactive. Besides, the compound was called inactive in experiment [16], in [12], in experiment [13], in experiment [14] and in experiment [17].
On to `Nc1ccc(Cl)cc1N`, for which the values for the half-maximal activity concentration (AC50) in [1] and in [19] were 25.3 µM (active) and 20.9 µM (active), respectively. The compound was classed as inactive in experiment [2], in experiment [3], in experiment [4], in experiment [5], in experiment [6] and in experiment [7]. Moreover, the result in [8], in experiment [9], in experiment [10], in experiment [11], in experiment [15] and in experiment [16] was inactive. For the same compound, the compound was called inactive in experiment [12], in [18], in experiment [13] and in experiment [14].
Take `O=C1CCCO1`: the outcome in [1], in [2], in experiment [3], in experiment [4], in experiment [5] and in experiment [6] was inactive. Further, the outcome in experiment [7], in [8], in experiment [10], in experiment [11], in experiment [15] and in experiment [16] was inactive. Further, the outcome in experiment [12], in experiment [13] and in experiment [14] was inactive.
For the compound `Oc1ccc2ccc3cccc4ccc1c2c34`, the AC50 in experiment [1] was 35.6 µM (active); in experiment [2], 13.7 µM (active); in experiment [3] it was 13.1 µM (active); in experiment [4], 44.9 µM (active); in experiment [5], 44.2 µM (active); in experiment [6] it was 46.8 µM (active). Moreover, the AC50 in experiment [7] was 11.2 µM (active); in [8], 50.4 µM (active); in experiment [9] it was 46.1 µM (active); in experiment [10], 18.4 µM (active); in [11], 12.2 µM (active); in [15], 12.4 µM (active). Besides, the AC50 was 44 µM (active) in experiment [16], 48.3 µM (active) in [13], 46.5 µM (active) in experiment [14] and 11 µM (active) in experiment [17]. Further, the outcome in [12] was inactive.
In the case of `CCCCC(CC)COC(=O)c1ccc(C(=O)OCC(CC)CCCC)c(C(=O)OCC(CC)CCCC)c1` (stereo not given), the compound was called inactive in experiment [1], in [2], in [3], in [4], in experiment [5] and in experiment [6]. The result in [7], in [8], in [9], in experiment [10], in [11] and in [15] was inactive. The outcome in [16], in [12], in experiment [13], in experiment [14] and in experiment [17] was inactive.
For the compound `CCOc1cccc(C2(N3CCN(c4ccccc4)CC3)CCC(C)CC2)c1` (stereo not given), the call in experiment [1], in experiment [2], in experiment [3], in experiment [4], in experiment [5] and in experiment [6] was inactive. Besides, the result in experiment [7], in [9], in [10], in [11], in experiment [15] and in [16] was inactive. Besides, the call in experiment [12], in experiment [13], in [14] and in experiment [17] was inactive.
Take `CN(C)c1ccccc1`: the result in experiment [1], in experiment [2], in experiment [3], in experiment [4], in experiment [5] and in experiment [6] was inactive. The result in [7], in experiment [9], in [10], in experiment [11], in [15] and in experiment [16] was inactive. Moreover, the compound was called inactive in experiment [12], in experiment [13], in [14] and in experiment [17].
